PubChem BioAssay (NCI)
Compounds without any hit were thinned out: in the full panel of roughly 83,000, 20% have a hit.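 The endpoint reported here, percent growth, reads 100 for growth as untreated, 0 for no net growth and -100 for all cells dead.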 Unmarked numbers belong to inactive results. Active and inactive are the calls of the source. How the source made its calls: active means growth percent below 10; inactive means the rest.

Tests used:
Assay in all cases: NCI-60 one-dose screen, 48 h (100 = growth as untreated, 0 = no growth, -100 = all killed)
Settings in all cases: 10 µM unless noted
T-47D breast = system: T-47D breast
BT-549 breast = system: BT-549 breast
MDA-MB-435 melanoma = system: MDA-MB-435 melanoma
SW-620 colon = system: SW-620 colon
MCF7 breast = system: MCF7 breast
HCT-116 colon = system: HCT-116 colon
HCC-2998 colon = system: HCC-2998 colon
KM12 colon = system: KM12 colon

| Compound | growth (T-47D breast) | growth (BT-549 breast) | growth (MDA-MB-435 melanoma) | growth (SW-620 colon) | growth (MCF7 breast) | growth (HCT-116 colon) | growth (HCC-2998 colon) | growth (KM12 colon) |
| --- | --- | --- | --- | --- | --- | --- | --- | --- |
| COc1cccc(/C=C2\COc3ccc(O)c(O)c3C2=O)c1 | -0.573% (active) | 15.6% | -3.44% (active) | 1.94% (active) | 17.6% | -7.55% (active) | 19.8% | -13.7% (active) |
| COCCOc1cc2ncnc(N3CCN(c4ncc(S(=O)(=O)N5CCCCC5)cn4)CC3)c2cc1OCCOC | 87% | 105% | 105% | 109% | 78.7% | 100% | 99.3% | 97.6% |
| CSc1nnc(-c2cc3c([nH]c4ccccc43)c(-c3cccc(O)c3)n2)n1-c1ccccc1 | 44.9% | 37.6% | -49.9% (active) | 31.3% | 13.2% | 18.3% | 67.3% | 21.6% |
| COCCn1cc(-c2csc(-c3cn(C)c4ccc(Br)cc34)n2)c2cccnc21 | 17.6% | 64.6% | 61.2% | 21.9% | 50.2% | 49.2% | 25.7% | 23.8% |
| C=C(CBr)[C@@H]1CC[C@]2(C(=O)O)CC[C@]3(C)[C@H](CC[C@@H]4[C@@]5(C)CCC(=O)C(C)(C)[C@@H]5CC[C@]43C)[C@@H]12 | 67.9% | 84% | 95.6% | 85.5% | 78.2% | 72.6% | 95.7% | 68.6% |
| COc1ccc(/C=C(\C#N)n2nnc3ccc(Cl)cc32)cc1 | 51.1% | 68% | -22.8% (active) | 11.8% | 18.6% | 39% | 87.3% | 39.3% |
| COc1ccc(-c2nn(-c3cccc(Cl)c3)cc2-c2cc(-c3ccc(Br)cc3)nc(N)n2)cc1 | 66.2% | 114% | 99.6% | 100% | 57.4% | 91.5% | 104% | 93.4% |
| O=C1/C(=C/c2ccc([N+](=O)[O-])cc2)COc2ccc(O)cc21 | 79.4% | 95% | 82.4% | -11.7% (active) | 5.28% (active) | -5.5% (active) | 98.5% | 48% |
| CCOC(=O)c1c(NC(=O)c2cccc(C(F)(F)F)c2)sc2c(CN(C)C)c(O)ccc12 | 70.3% | 96.3% | -22.6% (active) | -6.39% (active) | 26.3% | 33.7% | -64.2% (active) | 79.4% |
| C1CN(SSN2CCOCC2)CCO1 | -24.8% [100 µM] (active) | -90% [100 µM] (active) | 0.278% [100 µM] (active) | -56.4% [100 µM] (active) | 22.1% [100 µM] | -75.5% [100 µM] (active) | 90.7% [100 µM] | 2.07% [100 µM] (active) |
| N#CC1=C(N)Oc2c(ccc3ccccc23)C1c1ccccc1 (stereo not drawn) | 63.5% | -16.5% (active) | -38.9% (active) | 28.2% | 11.1% | 3.37% (active) | -4.65% (active) | 14.7% |
| CC(C)C1=NOC(=O)C1=Cc1cn(-c2ccccc2)nc1-c1ccc(F)cc1 | 76.9% | 121% | 77.4% | 61.2% | 50.8% | 32.4% | 79.8% | 69.7% |
| O=C(NCCCl)Nc1ncccc1OCc1ccccc1 | 97.9% | 105% | 97.1% | 99% | 96.3% | 101% | 102% | 108% |
| CCOC(=O)C#Cc1c(C(=O)OCC)nnn1Cc1ccc([N+](=O)[O-])cc1 | 23.8% | 80.2% | 75.2% | -40.5% (active) | 6.62% (active) | 43.4% | 81.1% | 92% |
| Cc1ccccc1/C=C/C(=O)c1cccc(OCCCCOc2cccc(C(=O)/C=C/c3ccccc3C)c2)c1 | 91.4% | 111% | 95% | 94.6% | 41.5% | 41.6% | 93.4% | 96.7% |
| O=C(Nc1ccc(Oc2cccc(Cl)c2)c(Cl)c1)c1cnccn1 | 40.7% | 57.4% | -39.7% (active) | 22.7% | 20.3% | 20.9% | 50.8% | 20.7% |

| Compound | growth (T-47D breast) | growth (BT-549 breast) | growth (MDA-MB-435 melanoma) | growth (SW-620 colon) | growth (MCF7 breast) | growth (HCT-116 colon) | growth (HCC-2998 colon) | growth (KM12 colon) |
| --- | --- | --- | --- | --- | --- | --- | --- | --- |
| Cc1ccc(-c2nc(N3CCCNCC3)c3oc(-c4ccc(C)cc4)nc3n2)cc1 | -46% (active) | 90.2% | 70.8% | -49.7% (active) | -64.8% (active) | 27.5% | 40.9% | 11.3% |
| Cc1nc2sc(C(=O)Nc3cccc4ccccc34)c(N)c2cc1C(O)c1ccccc1 (stereo not drawn) | 45.4% | 40.2% | 0.328% (active) | 20.2% | 12.4% | 8.89% (active) | 5.55% (active) | 7.64% (active) |
| Cn1cc(C(=O)c2nc(-c3c[nH]c4ccccc34)no2)c2cc(F)ccc21 | 37.8% | 48% | -19.1% (active) | 23.2% | 19.2% | 19.5% | 73.9% | 26.7% |
| Cc1cc(=O)oc2cc(OCc3nn4c(Nc5nc6ccccc6s5)c(-c5ccccc5)nc4s3)ccc12 | 88.1% | 92.6% | 88.8% | 85.3% | 84.1% | 85.4% | 98.5% | 89.6% |
| CS(=O)(=O)Nc1cncc(-c2ccc3ncnc(Nc4cncc(Cl)c4)c3c2)c1 | 2.52% (active) | 72.6% | 103% | 107% | 55.6% | 91.3% | 95% | 84.7% |
| CCOC(=O)c1c2c(n3cccc(F)c13)C(=O)c1ncccc1C2=O | 54.5% | 21.7% | 13.1% | -7.69% (active) | -23.1% (active) | -10.7% (active) | 25% | 19% |
| C=CCN=c1sc2c(n1NC(=O)c1cc3ccc1CCc1ccc(cc1)CC3)C(=O)c1ccccc1C2=O | -3.21% (active) | -99.1% (active) | -93.5% (active) | -59.7% (active) | -62.8% (active) | -32.4% (active) | -33.5% (active) | 6.04% (active) |
| COc1ccc(CNc2c3ccccc3nc3ccccc23)cc1 | 44.9% | 80.1% | 40.2% | 25.6% | 12.6% | 9.53% (active) | 38.6% | 33.2% |
| COC(=O)/C=C1/SC(=Nc2cccc(OC)c2)N(CCc2c[nH]c3ccc(O)cc23)C1=O | 42.2% | 33.1% | 23.5% | 56.1% | 20.4% | 34.3% | 65.1% | 53.5% |
| CN1CCN(C(=O)c2ccc(NC(=O)c3cc4c(nn3)NCCN4Cc3cc(Cl)ccc3Cl)cc2)CC1 | 97.3% | 60.1% | 61.4% | 50.6% | 46% | 32% | 99.8% | 21.7% |
| CCCn1cc2c(=O)nc3sc(Cc4ccccc4)c(C)n3c2n1 | 84.8% | 106% | 106% | 101% | 91.6% | 102% | 104% | 94.4% |
| O=C1c2c(c3c4ccccc4[nH]c3c3ccc4ccccc4c23)C(=O)N1CCN1CCNCC1 | 55.8% | 93.5% | 80.9% | -54.9% (active) | 23% | -81.3% (active) | 73.7% | 36.3% |
| COc1ccc(/C=C/C(=O)c2cc3c(N)c(C(=O)Nc4cccc5ccccc45)sc3nc2C)cc1 | 66.4% | 87.5% | -18.8% (active) | 24.8% | 13.5% | 86.6% | 94.9% | 74.4% |
| O=C(O)c1cn(C2CC2)c2cc(N3CCN(Cc4ccc5ccccc5c4O)CC3)c(F)cc2c1=O | 30.9% | -59.1% (active) | 33.6% | 36.1% | 17% | 14.5% | 41.9% | 42.4% |
| C=C(C)[C@@H]1CC[C@]2(C(=O)N3CCOCC3)CC[C@]3(C)[C@H](CC[C@@H]4[C@@]5(C)C/C(=C/c6ccncc6)C(=O)C(C)(C)[C@@H]5CC[C@]43C)[C@@H]12 | 26.5% | 73.4% | 62.3% | 50.3% | 28.9% | 32.4% | 58.7% | 52.2% |
